The record followed here is PubChem BioAssay (NCATS).

Structures are written as SMILES. Values joined by “and” are separate entries in the source; they are usually repeats but may differ in a detail not shown here. Equal entries are not always repeated. Results filed as inconclusive are left out. Active and inactive are the calls of the source. Unless noted, calls come from the whole dose curve.

Test system in the first assay: not listed separately
Kind of assay: qHTS assay for small molecule agonists of the antioxidant response element (ARE) signaling pathway (AID 651741; active = well fitted activation curve with a large enough effect in the signal ratio; the % refers to the signal ratio; note: potency is the fitted concentration of half-maximal effect; for activation: % of control where 0% means no effect). The note with it: HepG2 ARE-bla reporter, beta-lactamase FRET ratio, 16 h; series mostly up to 96 µM; activation: at the top concentration. The gist of the method:
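Quantitative HTS in HepG2 cells stably expressing an ARE-beta-lactamase reporter; 16 h compound exposure at 37 C, followed by 2 h room-temperature incubation with LiveBLAzer B/G FRET substrate and fluorescence measurement.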
Turning to `CC1(C)[C@@H]2CC[C@@]1(C)C(=O)C2`, the “activation” value is -1.05% (inactive).

For the compound `NC(=O)N/N=C/c1ccc([N+](=O)[O-])o1`, the Potency was 17.2 µM (active) and 21.1 µM (active).

Take `CCCCCCCCCCCCOS(=O)(=O)O`: the “activation” value was 10.5% (inactive).

Test system in the next assay: not listed separately
The experiment in a line: qHTS assay for small molecule activators of the p53 signaling pathway (AID 651743; active = well fitted activation curve with a large enough effect in the signal ratio, not every such curve was filed as active; the % refers to the signal ratio; note: % of control where 0% means no effect). Conditions: HCT-116 p53RE-bla, beta-lactamase FRET ratio, 16 h; stronger effect = higher value. The gist of the method: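 Read-out is fluorescence intensity from the LiveBLAzer B/G FRET substrate, added for 2 hours at room temperature after HCT-116 p53RE-bla cells had been incubated with compounds for 16 hours at 37 C.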
Take `CC(CN1c2ccccc2Sc2ccccc21)N(C)C` (stereo unspecified): the activation is -4.88% (inactive).

On to `CC1(C)[C@@H]2CC[C@@]1(C)C(=O)C2`, for which the activation was 0.0082% (inactive).

In the case of `NC(=O)N/N=C/c1ccc([N+](=O)[O-])o1`, the activation is -0.844% (inactive) and -0.297% (inactive).

For the compound `Oc1cccc(O)c1`, the activation was 5.92% (inactive).

Turning to `CN(C)CCCN1c2ccccc2Sc2ccc(Cl)cc21`, the activation is 10.1% (inactive).

In the case of `COC(=O)C1=C(C)NC(C)=C(C(=O)OC)C1c1ccccc1[N+](=O)[O-]`, the activation is -2.95% (inactive).

With `[Cl][In]([Cl])[Cl]`, the activation is -6.82% (inactive).

Consider `COc1ccc(Cl)cc1C(=O)NCCc1ccc(S(=O)(=O)NC(=O)NC2CCCCC2)cc1`, for which the activation is -6.63% (inactive).

As for `CCCc1c(OCCCCc2nn[nH]n2)ccc(C(C)=O)c1O`, the activation was 16.1% (inactive).

Test system in a further assay: not listed separately
Kind of assay: qHTS assay for small molecule activators of the nuclear factor-kappa B (NF-kB) signaling pathway (AID 651749; active = well fitted activation curve with a large enough effect in the signal ratio; the % refers to the signal ratio; note: potency is the fitted concentration of half-maximal effect; for activation: % of control where 0% means no effect). The note with it: NF-kB-bla ME-180 cells, beta-lactamase FRET ratio, 16 h; activation: stronger effect = higher value. The essentials: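 Readout: beta-lactamase reporter driven by an NF-kB response element, detected fluorescently as loss of FRET. Cells were the ME-180 line, treated 16 hr at 37C with pin-transferred compound.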
Turning to `CC(CN1c2ccccc2Sc2ccccc21)N(C)C` (stereo unspecified), the Potency is 25.1 µM (active).

On to `CC1(C)[C@@H]2CC[C@@]1(C)C(=O)C2`, for which the activation is -0.497% (inactive).

For the compound `NC(=O)N/N=C/c1ccc([N+](=O)[O-])o1`, the activation is -2.02% (inactive) and 0.212% (inactive).

For `Oc1cccc(O)c1`, the activation is -1.45% (inactive).

In the case of `COc1ccc(Cl)cc1C(=O)NCCc1ccc(S(=O)(=O)NC(=O)NC2CCCCC2)cc1`, the activation is -2.47% (inactive).

For `CCCc1c(OCCCCc2nn[nH]n2)ccc(C(C)=O)c1O`, the activation was -0.919% (inactive).

Test system in the next assay: not listed separately
Kind of assay: qHTS assay for small molecule disruptors of the mitochondrial membrane potential - 1 hr assay (AID 651754). Note: % is set by controls: 0 for no effect and ±100 for the full control effect; nearly all actives have a fitted effect of over 35% in size. Conditions: series mostly up to 92.2 µM; ratio change, negative = depolarisation: at the top concentration. The gist of the method:
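HepG2, 2,000 cells/well, overnight attachment; cpd or DMSO 1 hr, 37C/5% CO2; Mito-MPS dye 30 min, 37C; fluorescence monomer (490/535) and aggregate (540/590).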
As for `Oc1cccc(O)c1`, the “ratio change, negative = depolarisation” value is -14% (inactive).

Regarding `COC(=O)C1=C(C)NC(C)=C(C(=O)OC)C1c1ccccc1[N+](=O)[O-]`, the “ratio change, negative = depolarisation” value was 0.519% (inactive).

With `[Cl][In]([Cl])[Cl]`, the “ratio change, negative = depolarisation” value is -1.06% (inactive).

On to `CCCCCCCCCCCCOS(=O)(=O)O`, for which the Potency entry was “inactive”.

Test system in another assay: not listed separately
The experiment in a line: qHTS assay for small molecule disruptors of the mitochondrial membrane potential - 5 hr assay (AID 651755). Note: % is set by controls: 0 for no effect and ±100 for the full control effect; nearly all actives have a fitted effect of over 40% in size. Conditions: JC-1-type ratio dye; series mostly up to 92.2 µM; ratio change, negative = disruption: at the top concentration. The essentials: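 HepG2, 2,000 cells/well, overnight attach; cpd or DMSO 5 hr, 37C/5% CO2; Mito-MPS 30 min 37C; fluor 490/535 + 540/590 nm.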
As for `NC(=O)N/N=C/c1ccc([N+](=O)[O-])o1`, the “ratio change, negative = disruption” value is -23.7% (inactive).

On to `Oc1cccc(O)c1`, for which the “ratio change, negative = disruption” value is -5.37% (inactive).

As to `COC(=O)C1=C(C)NC(C)=C(C(=O)OC)C1c1ccccc1[N+](=O)[O-]`, the “ratio change, negative = disruption” value is 3.94% (inactive).

In the case of `[Cl][In]([Cl])[Cl]`, the “ratio change, negative = disruption” value is 2.02% (inactive).

As for `CCCCCCCCCCCCOS(=O)(=O)O`, the Potency result is “inactive”.

The target in a further assay is Tumor necrosis factor (Homo sapiens) (UniProt P01375). The experiment in a line: qHTS assay to identify small molecules that stimulate Tumor Necrosis Factor-alpha (TNF-alpha) secretion (AID 651757; active = well fitted curve in the direction sought with a large enough effect in the signal ratio; the % refers to the signal ratio; note: 0% is about no effect). The note with it: Human cells, HTRF 665/615 ratio; series mostly up to 92.2 µM; activation (TNF-alpha secretion): at the top concentration. The essentials: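 Read-out is HTRF, a TR-FRET sandwich of cryptate- and XL665-labeled anti-TNF-alpha antibodies detecting cytokine secreted by THP-1 cells. Cells had been incubated with test compounds at 37 C for 17 hrs beforehand.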
Tumor necrosis factor (Homo sapiens), sequence (P01375 whole entry, looked up): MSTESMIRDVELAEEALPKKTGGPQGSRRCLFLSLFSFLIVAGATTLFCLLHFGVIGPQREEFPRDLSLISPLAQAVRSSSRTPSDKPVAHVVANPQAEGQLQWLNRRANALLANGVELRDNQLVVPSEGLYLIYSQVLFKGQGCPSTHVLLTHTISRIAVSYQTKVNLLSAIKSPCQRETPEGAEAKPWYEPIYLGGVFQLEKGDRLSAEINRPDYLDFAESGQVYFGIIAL
For `CC1(C)[C@@H]2CC[C@@]1(C)C(=O)C2`, the “activation (TNF-alpha secretion)” value is -0.063% (inactive).

As to `Oc1cccc(O)c1`, the “activation (TNF-alpha secretion)” value was -0.359% (inactive).

For `[Cl][In]([Cl])[Cl]`, the “activation (TNF-alpha secretion)” value was -0.928% (inactive).

With `CCCCCCCCCCCCOS(=O)(=O)O`, the result was inactive.
